Source: PubChem BioAssay (NCATS)
Inconclusive results are not listed. Entries that show only a call come without a potency. The source made the active and inactive calls. The call rests on the fitted dose curve; in most records, active means well fitted inhibition curve with a large enough effect; inconclusive means small, poorly fitted or top-dose-only effect; inactive means flat fitted curve, though single readings scatter.

Target: Ubiquitin carboxyl-terminal hydrolase 1 (Homo sapiens) (UniProt O94782)
Test: Inhibitors of USP1/UAF1: Pilot qHTS (AID 504865); further: nearly all actives have a fitted effect of over 35% in size
Procedure, shortened: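 USP1/UAF1 complex (1nM) preincubated with compound 15 min at room temperature, then Ub-Rho substrate (150nM final) added. Fluorescence read kinetically at 480/540 nm, 6 reads every 60 seconds. Buffer: 50mM HEPES pH 7.8, 0.5mM EDTA, 0.1 mg/ml BSA, 1mM TCEP, 0.01% Tween-20.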
Potency means the concentration at half of the fitted maximal effect.

Chain of Ubiquitin carboxyl-terminal hydrolase 1 (Homo sapiens) (O94782 whole entry, looked up): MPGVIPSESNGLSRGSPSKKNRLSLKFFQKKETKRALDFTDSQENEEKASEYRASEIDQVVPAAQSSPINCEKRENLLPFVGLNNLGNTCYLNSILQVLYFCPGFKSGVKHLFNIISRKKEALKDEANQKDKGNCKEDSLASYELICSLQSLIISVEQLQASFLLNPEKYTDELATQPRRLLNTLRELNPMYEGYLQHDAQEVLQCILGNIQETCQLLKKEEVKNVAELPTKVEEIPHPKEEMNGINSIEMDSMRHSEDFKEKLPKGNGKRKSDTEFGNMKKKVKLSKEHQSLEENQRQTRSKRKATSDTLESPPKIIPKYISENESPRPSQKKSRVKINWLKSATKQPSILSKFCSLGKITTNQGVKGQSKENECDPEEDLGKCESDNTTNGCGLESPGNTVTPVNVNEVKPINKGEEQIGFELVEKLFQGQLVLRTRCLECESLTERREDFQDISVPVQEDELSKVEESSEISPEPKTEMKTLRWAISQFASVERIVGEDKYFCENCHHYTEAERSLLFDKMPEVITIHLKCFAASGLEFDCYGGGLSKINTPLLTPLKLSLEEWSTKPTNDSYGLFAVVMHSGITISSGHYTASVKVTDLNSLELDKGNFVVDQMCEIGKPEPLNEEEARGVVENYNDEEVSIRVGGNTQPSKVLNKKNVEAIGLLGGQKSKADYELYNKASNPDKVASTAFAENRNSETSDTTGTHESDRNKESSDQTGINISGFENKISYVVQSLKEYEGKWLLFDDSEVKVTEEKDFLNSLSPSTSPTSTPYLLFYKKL

Row | SMILES | Potency
1 | C=CCC1(C(C)CCC)C(=O)N=C(S)NC1=O (stereo unspecified) | inactive
2 | CCON=O | inactive
3 | COC1=CC=C2[C@H]3Cc4ccc(OC)c5c4[C@@]2(CCN3C)[C@H]1O5 | inactive
4 | CCCC(C)C1(CC)C(=O)NC(=O)NC1=O (stereo unspecified) | inactive
5 | FC(F)OC(F)(F)C(F)Cl (stereo unspecified) | inactive
6 | S=C(S)N1CCNCC1 | inactive
7 | CC[N+](C)(CC)CCOC(=O)C(O)(c1ccccc1)c1ccccc1 | inactive
8 | O=C(CCl)c1ccc(Oc2ccc(C(=O)CCl)cc2)cc1 | 56.2 µM (active)
9 | COc1ccc2c3c1O[C@H]1C(=O)CC[C@H]4[C@@H](C2)N(C)CC[C@]314 | inactive
10 | CN1CCCC(=C(c2cccs2)c2cccs2)C1 | inactive
11 | O=[N+]([O-])c1cc(I)c(O)c(I)c1 | inactive
12 | CC(=O)O[C@H]1CC[C@H]2[C@@H]3CCC4=CC(=O)CCC4=C3C=C[C@]12C | inactive
13 | CCC1(c2ccccc2)C(=O)NC(=O)N(C)C1=O (stereo unspecified) | inactive
14 | CCC(=O)O[C@@](Cc1ccccc1)(c1ccccc1)[C@@H](C)CN(C)C | inactive
15 | O=C1CN(O)C(c2ccccc2)=c2cc(Cl)ccc2=N1 | inactive
16 | F/C(COc1ccc2c(c1)[nH]c1ccccc12)=C1/CN2CCC1CC2 | inactive
17 | CCNC(C)Cc1cccc(C(F)(F)F)c1 (stereo unspecified) | inactive
18 | CC(N)Cc1ccc(O)cc1 (stereo unspecified) | inactive
19 | O=C(NC(=O)c1c(F)cccc1F)Nc1ccc(Cl)c(Oc2ncc(C(F)(F)F)cc2Cl)c1 | inactive
20 | COC([CH2][Hg])CNC(=O)c1ccccc1OCC(=O)O (stereo unspecified) | inactive
21 | O=C(NCNC(=O)NC1C(=O)NC(=O)N1CO)NC1C(=O)NC(=O)N1CO (stereo unspecified) | inactive
